The panel holds about 83,000 compounds, 20% with a hit somewhere; the sample as a whole holds those more often.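 Percent growth is the endpoint: 0 to 100 indicates growth inhibition (40 means 60% inhibition), 0 means no net growth, and negative values indicate cell death.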
How the values were obtained:
Assay in all cases: NCI-60 one-dose screen, 48 h (100 = growth as untreated, 0 = no growth, -100 = all killed)
Conditions in all cases: 10 µM; active = growth percent below 10; inactive = the rest
[1] = system: HCT-15 colon
[2] = system: HT29 colon
[3] = system: SNB-75 CNS
[4] = system: SNB-19 CNS
[5] = system: U251 CNS
[6] = system: PC-3 prostate
[7] = system: SK-MEL-5 melanoma
[8] = system: UACC-62 melanoma
[9] = system: LOX IMVI melanoma
[10] = system: SK-MEL-28 melanoma
[11] = system: SK-MEL-2 melanoma
[12] = system: EKVX NSCLC
[13] = system: SN12C renal
[14] = system: UO-31 renal
[15] = system: TK-10 renal
[16] = system: ACHN renal
[17] = system: CAKI-1 renal
[18] = system: A498 renal
[19] = system: MOLT-4 leukemia
[20] = system: CCRF-CEM leukemia

Measured: growth

COc1ccc(-c2nc(SCC(=O)c3ccc(Br)cc3)[nH]c(=O)c2C#N)cc1
inactive: [1] 112% | [2] 101% | [3] 103% | [4] 109% | [5] 109% | [6] 95.1% | [7] 110% | [8] 104% | [9] 102% | [10] 115% | [11] 103% | [12] 107% | [13] 112% | [14] 86.3% | [15] 99.6% | [16] 122% | [17] 99.9% | [18] 78.5% | [19] 96.8%

O=C(NCc1cn(Cc2cccc(Oc3ccccc3)c2)nn1)c1cccnc1Nc1ccccc1
inactive: [1] 30.7% | [2] 47.8% | [3] 54.2% | [4] 67.1% | [5] 42.2% | [6] 44.5% | [7] 40.8% | [8] 53.5% | [9] 45.1% | [10] 47.8% | [11] 55.1% | [12] 58.7% | [13] 50.2% | [14] 54.4% | [15] 85.2% | [16] 54.5% | [17] 48.1% | [18] 19.7% | [19] 38%

CCCCOCC(=O)NC(NP(=O)(N(C)C)N(C)C)C(Cl)(Cl)Cl (stereo not drawn)
inactive: [1] 140% | [2] 122% | [3] 106% | [4] 107% | [5] 120% | [6] 113% | [7] 118% | [8] 103% | [9] 110% | [10] 125% | [11] 107% | [12] 98.1% | [13] 110% | [14] 92% | [15] 134% | [16] 143% | [17] 92.3% | [18] 118% | [19] 99.5%

CCOC(=O)c1sc(NC(=O)c2cc(OC)c(OC)c(OC)c2)nc1C
inactive: [1] 96.9% | [2] 99.8% | [3] 98.5% | [4] 118% | [5] 106% | [6] 65.1% | [7] 95.6% | [8] 88.5% | [9] 97.3% | [10] 101% | [11] 30.8% | [12] 99.8% | [13] 92.6% | [14] 75.7% | [16] 105% | [17] 116% | [18] 88.8% | [20] 88.3%

O=C(O)c1ccccc1C(=O)c1cccc2c(F)cccc12
inactive: [1] 104% | [2] 115% | [3] 86.2% | [4] 98.3% | [5] 98.7% | [6] 92.5% | [7] 108% | [8] 97.7% | [9] 92.8% | [10] 111% | [11] 103% | [12] 108% | [13] 100% | [14] 87.1% | [15] 110% | [16] 98.2% | [17] 104% | [18] 130% | [20] 92.3% | [19] 93.1%

Cn1c(=O)c2[nH]c(C(O)c3ccc(Cl)cc3)nc2n(C)c1=O (stereo not drawn)
inactive: [1] 102% | [2] 105% | [3] 80.2% | [4] 95.8% | [5] 99.5% | [6] 87.9% | [7] 107% | [8] 93.6% | [9] 96.6% | [10] 108% | [11] 96.4% | [12] 98.7% | [13] 89.8% | [14] 82.3% | [16] 103% | [17] 105% | [18] 95.1% | [20] 99.3% | [19] 103%

CC1(C)CC(=O)c2c(nc3ccc(Cl)cc3c2-c2ccccc2)C1
inactive: [1] 81.3% | [2] 98.6% | [3] 95.7% | [4] 90% | [5] 102% | [6] 48.7% | [7] 73% | [8] 75.3% | [9] 93.4% | [10] 174% | [11] 81.2% | [12] 95.9% | [13] 92.5% | [14] 66% | [15] 118% | [16] 93.9% | [17] 85.5% | [18] 115% | [20] 49.5% | [19] 68.2%

O=C(OCC1OC(n2cc(C(F)(F)F)c(=O)[nH]c2=O)CC1OC(=O)c1ccc([N+](=O)[O-])cc1)c1ccc([N+](=O)[O-])cc1 (stereo not drawn)
inactive: [1] 87% | [2] 75.3% | [3] 90.8% | [4] 94.5% | [5] 76.1% | [6] 71.7% | [7] 43.2% | [8] 30.7% | [9] 64.2% | [10] 86.9% | [11] 78% | [12] 107% | [13] 43.4% | [14] 50.3% | [15] 86.7% | [16] 16% | [17] 38.6% | [18] 60.6% | [19] 77.4%

— PubChem BioAssay (NCI)
